SMILES strings stand for the structures. Unmarked numbers belong to inactive results.

This note sets out measurements from the supplement of paper PMC4206461.

One assay concerns Pseudomonas aeruginosa PA14 dppA1-A5 penta mutant + pBBR5.DppA1 (PA14_58350). The assay can be described thus: respiration area under curve with compound as sole nitrogen source, 24 h (OmniLog AUC (arbitrary units)); higher = more respiration / better utilisation as nitrogen source, active = 2000 or more. The method, then: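 Biolog Phenotype MicroArray plates PM6-PM8: each di/tripeptide is the sole nitrogen source. Tetrazolium reduction was read in the OmniLog for 24 h at 37°C and summarised as area under the respiration curve (arbitrary units). Values below 2000 count as no respiration. Strain is the SBP penta mutant complemented with DppA1 on a plasmid under its native promoter. Lys/His/Cys peptides are excluded.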
On to `NC(=O)C[C@H](N)C(=O)N[C@@H](CCC(=O)O)C(=O)O` (plate: PM6), for which the “respiration area under curve” value was 4770 (active).

Turning to `NCC(=O)N[C@@H](CC(=O)O)C(=O)O` (plate: PM8), the “respiration area under curve” value was 4090 (active).

As to `N[C@@H](Cc1c[nH]c2ccccc12)C(=O)NCC(=O)O` (plate: PM7), the “respiration area under curve” value was 1010.

On to `C[C@@H](O)[C@H](N)C(=O)N[C@@H](CCC(=O)O)C(=O)O` (plate: PM7), for which the “respiration area under curve” value was 5630 (active).

Consider `C[C@H](N)C(=O)N[C@@H](CCCN=C(N)N)C(=O)O` (plate: PM6), for which the “respiration area under curve” value is 9300 (active).

For `NCC(=O)N[C@@H](CC(N)=O)C(=O)O` (plate: PM8), the “respiration area under curve” value is 14300 (active).

As to `CC[C@H](C)[C@H](NC(=O)[C@@H](N)C(C)C)C(=O)O` (plate: PM7), the “respiration area under curve” value was 6870 (active).

Regarding `N[C@@H](Cc1ccccc1)C(=O)N[C@@H](Cc1c[nH]c2ccccc12)C(=O)O` (plate: PM7), the “respiration area under curve” value is 389.

Consider `N[C@@H](Cc1c[nH]c2ccccc12)C(=O)N[C@@H](CCC(=O)O)C(=O)O` (plate: PM7), for which the “respiration area under curve” value is 1070.

`C[C@H](N)C(=O)N[C@@H](CO)C(=O)O` (plate: PM6): the “respiration area under curve” value was 8180 (active).

Consider `CC(C)[C@H](N)C(=O)N[C@@H](CC(N)=O)C(=O)O` (plate: PM7), for which the “respiration area under curve” value is 10400 (active).

In the case of `CSCCC(NC(=O)C(N)CC(C)C)C(=O)O` (configuration not stated) (plate: PM6), the “respiration area under curve” value is 1220.

For `CC[C@H](C)[C@H](NC(=O)[C@@H](N)Cc1ccccc1)C(=O)O` (plate: PM7), the “respiration area under curve” value was 7890 (active).

For `N[C@@H](Cc1ccccc1)C(=O)N[C@@H](CC(=O)O)C(=O)O` (plate: PM8), the “respiration area under curve” value was 2600 (active).

Turning to `N[C@@H](Cc1ccccc1)C(=O)N[C@@H](CO)C(=O)O` (plate: PM7), the “respiration area under curve” value is 6540 (active).

On to `C[C@@H](O)[C@H](N)C(=O)N[C@@H](CO)C(=O)O` (plate: PM8), for which the “respiration area under curve” value was 5330 (active).

As for `CSCC[C@H](N)C(=O)N[C@@H](Cc1ccc(O)cc1)C(=O)O` (plate: PM8), the “respiration area under curve” value was 780.

For `NC(N)=NCCC[C@H](N)C(=O)N[C@@H](Cc1c[nH]c2ccccc12)C(=O)O` (plate: PM6), the “respiration area under curve” value is 7290 (active).

Regarding `CC(C)[C@H](N)C(=O)N[C@@H](C)C(=O)O` (plate: PM8), the “respiration area under curve” value was 4740 (active).

Consider `CSCC[C@H](N)C(=O)N[C@@H](CCC(=O)O)C(=O)O` (plate: PM7), for which the “respiration area under curve” value was 1490.

With `CSCCC(N)C(=O)NC(CCSC)C(=O)O` (configuration not stated) (plate: PM7), the “respiration area under curve” value is 0.

`CSCC[C@H](NC(=O)[C@@H](N)CO)C(=O)O` (plate: PM7): the “respiration area under curve” value was 2590 (active).

Regarding `NCC(=O)N[C@@H](Cc1ccccc1)C(=O)O` (plate: PM6), the “respiration area under curve” value is 2000 (active).

In the case of `CC(C)C[C@H](NC(=O)[C@H](CC(C)C)NC(=O)[C@@H](N)CC(C)C)C(=O)O` (plate: PM8), the “respiration area under curve” value was 3090 (active).

Regarding `CC(C)[C@H](N)C(=O)N[C@H](C(=O)O)C(C)C` (plate: PM7), the “respiration area under curve” value is 6680 (active).

With `NC(N)=NCCC[C@H](NC(=O)[C@@H]1CCCN1)C(=O)O` (plate: PM8), the “respiration area under curve” value was 10300 (active).

In the case of `N[C@@H](CO)C(=O)N[C@@H](CC(=O)O)C(=O)O` (plate: PM8), the “respiration area under curve” value is 2890 (active).

With `O=C(O)CNC(=O)[C@@H]1CCCN1` (plate: PM7), the “respiration area under curve” value was 6590 (active).

With `N[C@@H](Cc1c[nH]c2ccccc12)C(=O)N[C@@H](Cc1c[nH]c2ccccc12)C(=O)O` (plate: PM7), the “respiration area under curve” value was 477.

Consider `CC(C)CC(N)C(=O)NC(CC(=O)O)C(=O)O` (configuration not stated) (plate: PM6), for which the “respiration area under curve” value was 4660 (active).

As to `N[C@@H](CC(=O)O)C(=O)N[C@@H](Cc1c[nH]c2ccccc12)C(=O)O` (plate: PM6), the “respiration area under curve” value is 1340.

In the case of `CC(C)C(NC(=O)C1CCCN1)C(=O)O` (configuration not stated) (plate: PM8), the “respiration area under curve” value is 5180 (active).

As to `CC(C)[C@H](NC(=O)CN)C(=O)O` (plate: PM6), the “respiration area under curve” value was 1820.

`CC[C@H](C)[C@H](N)C(=O)N[C@@H](Cc1ccccc1)C(=O)O` (plate: PM6): the “respiration area under curve” value is 1500.

For `NC(=O)C[C@H](NC(=O)[C@@H]1CCCN1)C(=O)O` (plate: PM8), the “respiration area under curve” value was 11600 (active).

In another assay the test system is Pseudomonas aeruginosa PA14 wild type. Described as above. The method, then: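 Biolog Phenotype MicroArray plates PM6-PM8: each di/tripeptide is the sole nitrogen source (IF-0 medium with succinate/ferric citrate and dye mix A). Tetrazolium reduction was read in the OmniLog every 15 min for 24 h at 37°C and summarised as area under the respiration curve (arbitrary units). The paper counts values below 2000 as no respiration and above 8000 as solid respiration. Replicate datasets are averaged.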
With `NCC(=O)N[C@@H](CC(=O)O)C(=O)O` (plate: PM8), the “respiration area under curve” value is 5610 (active).

Regarding `CC[C@H](C)[C@H](NC(=O)[C@@H](N)C(C)C)C(=O)O` (plate: PM7), the “respiration area under curve” value is 9390 (active).

Consider `N[C@@H](Cc1c[nH]c2ccccc12)C(=O)N[C@@H](CCC(=O)O)C(=O)O` (plate: PM7), for which the “respiration area under curve” value is 633.

With `C[C@H](N)C(=O)N[C@@H](CO)C(=O)O` (plate: PM6), the “respiration area under curve” value was 9550 (active).

On to `CC(C)[C@H](N)C(=O)N[C@@H](CC(N)=O)C(=O)O` (plate: PM7), for which the “respiration area under curve” value was 12300 (active).

With `CC[C@H](C)[C@H](NC(=O)[C@@H](N)Cc1ccccc1)C(=O)O` (plate: PM7), the “respiration area under curve” value is 8390 (active).

`CSCC[C@H](N)C(=O)N[C@@H](Cc1ccc(O)cc1)C(=O)O` (plate: PM8): the “respiration area under curve” value was 1560.

`CSCC[C@H](NC(=O)[C@@H](N)CO)C(=O)O` (plate: PM7): the “respiration area under curve” value is 4420 (active).

On to `N[C@@H](CO)C(=O)N[C@@H](CC(=O)O)C(=O)O` (plate: PM8), for which the “respiration area under curve” value was 4090 (active).

In the case of `CC(C)CC(N)C(=O)NC(CC(=O)O)C(=O)O` (configuration not stated) (plate: PM6), the “respiration area under curve” value was 7510 (active).

Regarding `CC[C@H](C)[C@H](N)C(=O)N[C@@H](Cc1ccccc1)C(=O)O` (plate: PM6), the “respiration area under curve” value is 2830 (active).

Turning to `NC(=O)C[C@H](NC(=O)[C@@H]1CCCN1)C(=O)O` (plate: PM8), the “respiration area under curve” value is 12900 (active).
